Data taken from PubChem BioAssay AID493170 (National Center for Advancing Translational Sciences (NCATS), 2011).
Records with an inconclusive call do not appear. A number with no mark means an inactive call. Active and inactive are the calls of the source. Calls follow the shape of the dose curve; as a rule, active = well fitted inhibition curve with a large enough effect; inconclusive = small, poorly fitted or top-dose-only effect, or effect the other way; inactive = flat fitted curve, though single readings scatter.

biological target: Ubiquitin carboxyl-terminal hydrolase 2 (Homo sapiens) (UniProt O75604); assay: Ub-rhodamine 110 based assay for inhibitors Ubiquitin-specific Protease USP2a; settings: USP2a Ub-rhodamine110 cleavage, fluorescence; series mostly up to 38.3 µM; activity change, negative = inhibition: at the top concentration; also: nearly all actives have a fitted effect of over 50% in size
Text: NIH Molecular Libraries Probe Centers Network [MLPCN] NIH Chemical Genomics Center [NCGC] MLPCN Grant: XO1-MH079852-01 PI Name: Nicholson, Ben. Progenra Inc, Malvern, PA NCGC Assay Overview: Homeostasis of cellular proteins is maintained through a combination of synthesis and degradation. The pathway that accounts for the majority of protein degradation is the ubiquitin-proteasomal pathway. Ubiquitin (Ub) is highly conserved in all cells and the generation of a multi-Ub chain typically targets proteins for degradation by the proteasome. However, ubiquitination is highly reversible and dynamic. Deubiquitination, the reverse process, is catalyzed through the action of enzymes referred to as isopeptidases or deubiquitinating enzymes (DUBs). This group of enzymes is collectively responsible for maintaining adequate pools of free ubiquitin and regulating the ubiquitination status of cellular proteins. The class of DUBs referred to as the ubiquitin-specific proteases (USP) family functions endoproteolytically to cleave Ub chains from a wide range of protein substrates. USP2a deubiquitinates fatty acid synthase (FASN) which has recently been identified as an emerging oncology target. To identify inhibitors of USP2a a cell-free assay was employed. This assay measures cleavage of a profluorescent substrate (Ub-Rhodamine 110; Boston Biochem Cat#: U-555) by USP2a. The assay gives a fluorescent read-out at excitation/emission wavelengths of 485/531. The USP2a enzyme was provided by Progenra, Inc. licensed for sale by LifeSensors, Inc.
NCGC Assay Protocol: The assay buffer, prepared fresh at the day of the assay, contains 20mM Tris-HCl pH 8.0, 2mM CaCl2, 2mM beta-Mercaptoethanol, 0.05% CHAPS. 3uL of 10 nM (5 nM final) USP2a, was dispensed into a medium-binding black solid Kalypsys 1,536 well plate using the Kalypsys dispenser. The assay plate was then pinned with 23nL compounds in DMSO with a Kalypsys pintool in columns 5-48 (0.3% final DMSO concentration). The negative control was buffer/DMSO only in column 3. The assay plate is incubated at RT for 30min. Subsequently, 3uL of 300 nM Ub-Rhod110 (150 nM final) was dispensed into the plate using a Kalypsys dispenser. Plates were read after every minute for 7 min on a ViewLux (Perkin Elmer) plate reader using the following wavelengths: Ex 485nm /Em 531nm. Data were normalized to the AC100 inhibition (buffer alone). Concentration-response curves were fitted to the normalized data and the concentration-response curves were then classified based on curve quality (r2), response magnitude and degree of measured activity. The time zero reading was used to flag fluorescence artifacts.
% is scaled to controls: 0 for no effect and ±100 for the full control effect; potency is read from the fitted curve at half-maximal effect.

Sequence of Ubiquitin carboxyl-terminal hydrolase 2 (Homo sapiens) (O75604 whole entry, looked up): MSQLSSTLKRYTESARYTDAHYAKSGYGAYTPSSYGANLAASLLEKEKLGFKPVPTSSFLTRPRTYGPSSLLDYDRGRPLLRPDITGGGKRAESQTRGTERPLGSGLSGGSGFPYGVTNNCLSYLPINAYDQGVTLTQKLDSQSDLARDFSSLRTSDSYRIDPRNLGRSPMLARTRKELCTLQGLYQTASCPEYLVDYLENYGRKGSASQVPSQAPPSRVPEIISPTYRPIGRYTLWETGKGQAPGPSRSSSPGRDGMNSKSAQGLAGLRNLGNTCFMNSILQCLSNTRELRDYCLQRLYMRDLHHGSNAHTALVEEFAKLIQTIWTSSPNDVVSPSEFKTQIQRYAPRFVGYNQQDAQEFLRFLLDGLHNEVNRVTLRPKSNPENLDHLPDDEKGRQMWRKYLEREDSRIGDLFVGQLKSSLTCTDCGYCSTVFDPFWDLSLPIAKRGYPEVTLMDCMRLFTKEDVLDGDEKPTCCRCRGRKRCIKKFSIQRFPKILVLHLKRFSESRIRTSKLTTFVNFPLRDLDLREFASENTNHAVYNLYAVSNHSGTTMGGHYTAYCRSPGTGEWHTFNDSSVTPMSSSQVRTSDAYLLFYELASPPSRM

Row | SMILES | activity change, negative = inhibition [%] | Potency
1 | COc1ccc(NC(=O)c2c(C)nn(Cc3ccccc3Cl)c2Cl)cc1Cl | -1.79 | 
2 | Clc1ccc(C(c2ccc(Cl)cc2)n2cc[n+](CC(OCc3ccc(Cl)cc3Cl)c3ccc(Cl)cc3Cl)c2)cc1 (stereo unspecified) |  | 10 µM (active)
3 | O=C(COc1ccc(S(=O)(=O)N2CCOCC2)cc1)N1CCN(Cc2ccc3c(c2)OCO3)CC1 | -0.487 | 
4 | Cc1nn(Cc2ccc(Cl)cc2Cl)c(Cl)c1C(=O)Nc1ccc(OC(F)F)cc1 | -24.9 | 
5 | CC(=Nc1ccc2c(c1)CCC2)c1c(O)n(C)c(=O)n(C)c1=O | -8.7 | 
6 | CC1Oc2cc3c(-c4c(O)cc(O)c5c(O)c6c(cc45)OC(C)C(C)C6=O)c(O)cc(O)c3c(O)c2C(=O)C1C (stereo unspecified) |  | 2 µM (active)
7 | Nc1ccc(S(=O)(=O)N2CCCCC2c2cccnc2)cc1 (stereo unspecified) | -0.331 | 
8 | CCCC1=C(C(=O)OCC)C2(C(=O)Nc3ccc(C)cc32)C(C#N)=C(N)O1 (stereo unspecified) | 0.66 | 
9 | O=c1[nH]c(=O)n(Cc2ccc(F)cc2)c(O)c1C=NCCCn1ccnc1 | -2.32 | 
10 | OC(c1ccncc1)(c1ccc(F)cc1)c1ccc(F)cc1 | -11.2 | 
11 | FC(F)(F)c1ccc2c(c1)N(CCCN1CCN(CCCl)CC1)c1ccccc1S2 | -0.395 | 
12 | CC(C)N1C(=O)/C(=C/C=C/c2ccco2)C(=O)N(Cc2ccco2)C1=O |  | 12.6 µM (active)
13 | O=C1NC(=O)[C@]2(Cc3ccccc3N3CCN(c4ccccc4)CC32)C(=O)N1Cc1ccccc1 (stereo partly specified) |  | 6.31 µM (active)
14 | CCCCn1c(=O)c(C(=O)Nc2ccccc2S(N)(=O)=O)c(O)c2ccccc21 |  | 10 µM (active)
15 | O=C(O)c1cccc2c1NC(C(=O)O)C1CC(Sc3ccccc3[N+](=O)[O-])C(Cl)C21 (stereo unspecified) |  | 5.01 µM (active)
16 | COc1ccc(S(=O)(=O)Cc2ccc(C(=O)N3CCC4(CC3)OCCO4)o2)cc1 | -1.83 | 
